From PubChem BioAssay (NCI)
About 79,000 compounds went through this panel and 15% of them were active in at least one assay; those are over-represented in the sample as a whole. Values without a mark were called inactive. Active and inactive are the calls of the source. Rule as the data show it: active = growth inhibition above about 70%; inactive = the rest.

Experiments:
[1] = NCI Yeast Anticancer Drug Screen. Data for the rad50 strain (AID 155);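 also: 0% = growth of vehicle-only cultures of the same strain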; conditions: S. cerevisiae rad50 strain growth inhibition, stronger effect = higher value
Summary of the method: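 Vehicle-treated cultures provide the reference for the growth inhibition reported for compound-exposed, repair-deficient yeast.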

[2] = NCI Yeast Anticancer Drug Screen. Data for the mec2-1 strain (AID 157); conditions: S. cerevisiae mec2-1 strain, stronger effect = higher value
Summary of the method: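 Compounds were applied to mec2-1 yeast cells. Their growth was then compared with that of vehicle-treated cultures to give growth inhibition.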

[3] = NCI Yeast Anticancer Drug Screen. Data for the sgs1 mgt1 strain (AID 161);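 also: 0% = growth of cultures given vehicle only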; conditions: S. cerevisiae sgs1 mgt1 strain, stronger effect = higher value
Summary of the method: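 Percent growth inhibition was derived by comparing compound-exposed mutant yeast with vehicle-exposed cultures. The strain carries alterations in DNA damage repair.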

[4] = NCI Yeast Anticancer Drug Screen. Data for the cln2 rad14 strain (AID 165);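 also: 0% = growth equal to vehicle treated cultures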; conditions: S. cerevisiae cln2 rad14 strain, stronger effect = higher value
Summary of the method: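 Strain: cln2 rad14 yeast, altered in cell cycle control and DNA damage repair. Read-out: growth inhibition vs vehicle.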

[5] = NCI Yeast Anticancer Drug Screen. Data for the bub3 strain (AID 167); conditions: S. cerevisiae bub3 mutant strain, stronger effect = higher value
Summary of the method: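 Mutant yeast screening strain plus compound; vehicle-treated cultures serve as the 0% inhibition reference.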

[6] = NCI Yeast Anticancer Drug Screen. Data for the mlh1 rad18 strain (AID 175); conditions: S. cerevisiae mlh1 rad18 strain growth inhibition, stronger effect = higher value
Summary of the method: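 A repair-deficient yeast strain is exposed to test compound, and growth is scored relative to vehicle-treated controls.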

[7] = at 5.0 µM (retest, dose inferred, filed as 0.5)
[8] = at 50.0 µM (retest, dose inferred, filed as 5.0)

| SMILES | growth inhibition [1, 7] | growth inhibition [1, 8] | growth inhibition ([1]; at 50.0 µM) | growth inhibition [2, 7] | growth inhibition [2, 8] | growth inhibition ([2]; at 50.0 µM) | growth inhibition [3, 7] | growth inhibition [3, 8] | growth inhibition ([3]; at 50.0 µM) | growth inhibition [4, 7] | growth inhibition [4, 8] | growth inhibition ([4]; at 50.0 µM) | growth inhibition [5, 7] | growth inhibition [5, 8] | growth inhibition ([5]; at 50.0 µM) | growth inhibition [6, 7] | growth inhibition [6, 8] | growth inhibition ([6]; at 50.0 µM) |
| --- | --- | --- | --- | --- | --- | --- | --- | --- | --- | --- | --- | --- | --- | --- | --- | --- | --- | --- |
| C[C@]12CC[C@H](O)C[C@@H]1CC[C@@H]1[C@@H]2C(=O)C[C@]2(C)C3=CC(=O)O[C@H]3C[C@@H]12 | 40% | 97% (active) | 98.2% (active) | 27% | 98% (active) | 91% (active) | 32% | 98% (active) | 94% (active) | -3% | 94% (active) | 57.6% | 11% | 97% (active) | 92.6% (active) | 34% | 98% (active) | 96.8% (active) |
| CCCCCN(CCCCC)CC(O)c1cc2ccccc2c2ccccc12 (stereo not given) | -1% | 98% (active) | 99.3% (active) | 11% | 99% (active) | 99.4% (active) | 18% | 100% (active) | 99.4% (active) | -12% | 98% (active) | 99.2% (active) | -1% | 99% (active) | 99.3% (active) | 27% | 99% (active) | 99.2% (active) |
| CC(C(=O)O)c1c(-c2ccccc2)ccc2ccccc12 (stereo not given) | 37% | 3% | 38.9% | 22% | 4% | 51.1% | 2% | 32% | 51.5% | -8% | 12% | 52.1% | 6% | 14% | 38.9% | 5% | 24% | 63.6% |
| O=C(NCCCNCCNC(=O)c1cc(-c2ccccc2)nc2ccccc12)c1cc(-c2ccccc2)nc2ccccc12 | -22% | 93% (active) | 98.6% (active) | -12% | 98% (active) | 99.2% (active) | -4% | 89% (active) | 99.1% (active) | 28% | 94% (active) | 99.3% (active) | -23% | 99% (active) | 99.1% (active) | 5% | 98% (active) | 99.3% (active) |
| CN(C)CCC1(C2=CCCC2)CC/C(=C\c2ccccc2Cl)C1=O (stereo not given) | -1% | 60% | 69.3% | -18% | 28% | 22.6% | 0% | 62% | 42.4% | -10% | 51% | 73% (active) | 19% | 76% (active) | 36.5% | 4% | 92% (active) | 87.8% (active) |
| CCCCCCCCCCCCCCSC(=NC)NC | 99% (active) | 99% (active) | 99.5% (active) | 99% (active) | 99% (active) | 99.8% (active) | 100% (active) | 99% (active) | 99.5% (active) | 99% (active) | 99% (active) | 98.9% (active) | 99% (active) | 99% (active) | 99.5% (active) | 98% (active) | 99% (active) | 99.4% (active) |
| O=C(O)CCSCc1cc(C(=O)Nc2ccc(/C=C/c3ccc(NC(=O)c4cc(CSCCC(=O)O)c5cccnc5c4O)cc3S(=O)(=O)O)c(S(=O)(=O)O)c2)c(O)c2ncccc12 | 48% | 53% | 74% (active) | 37% | 89% (active) | 61.6% | 58% | 53% | 79.1% (active) | 22% | 74% (active) | 45.5% | 59% | 96% (active) | 78.4% (active) | 52% | 92% (active) | 79.5% (active) |
| Nc1ccc2ccccc2c1Cc1c(O)ccc2ccccc12 | 9% | 96% (active) | 99.2% (active) | 0% | 98% (active) | 98.8% (active) | 6% | 98% (active) | 98.9% (active) | 1% | 88% (active) | 84.5% (active) | 0% | 63% | 88.8% (active) | 6% | 88% (active) | 95.7% (active) |
| CCc1cccc(C(C)(C)C)c1NC(=S)N/C=C(\c1ccccc1)S(=O)Cc1ccccc1 (stereo not given) | 2% | 77% (active) | 68.4% | 7% | 70% (active) | 46.2% | 10% | 56% | 68.2% | -15% | 45% | 33.5% | -23% | 25% | 73.4% (active) | 14% | 62% | 69.8% |
| NC(=O)NN=C1CSSC1 | 7% | 48% | 96.2% (active) | 4% | 23% | 76.5% (active) | 3% | 34% | 58% | -9% | -6% | -3.8% | 1% | 2% | 77.8% (active) | -1% | 72% (active) | 94.2% (active) |
| Cc1occc1C(=S)Nc1ccc(Cl)c(C(=O)OC(C)C2CC2)c1 (stereo not given) | 9% | 59% | 58.1% | 16% | 48% | 39.9% | -1% | 46% | 78.8% (active) | -5% | 51% | 81.5% (active) | 6% | 56% | 77.1% (active) | 12% | 76% (active) | 63.5% |
| c1ccc(C[n+]2cccc(-c3cc4ccccc4[nH]3)c2)cc1 | 12% | 14% | -21.7% | 0% | -42% | -24.6% | -9% | 17% | -45.2% | -46% | -23% | 77.3% (active) | -17% | -9% | -43.5% | -1% | 13% | -3.55% |
| COc1ccccc1/C=C\C(=O)c1ccccc1 | 2% | 89% (active) | 98.7% (active) | 1% | 98% (active) | 99.4% (active) | 2% | 95% (active) | 99.2% (active) | -4% | 57% | 89.8% (active) | 5% | 98% (active) | 98.8% (active) | 2% | 98% (active) | 98.8% (active) |
| O=C(O)CCCCC1CCCCC1.[Cu+2] | 31% | 94% (active) | 14.7% | 23% | 90% (active) | -3.1% | 13% | 93% (active) | 36% | 8% | 30% | 0.9% | 17% | 91% (active) | 6.2% | 19% | 94% (active) | 1.85% |
| CNc1ccc(N)cc1 | 6% | -9% | -15.1% | -2% | -5% | 21.6% | -8% | -2% | -3.85% | 5% | 1% | 26.4% | 9% | 8% | 7.1% | 0% | -5% | -15.2% |
| O=C1CCC/C(c2ccccc2)=N\N=C/1c1ccccc1 | 7% | 12% | 54.8% | 10% | 16% | -6.6% | 10% | 34% | 21.6% | 8% | 12% | -5.1% | 11% | 33% | 24.3% | 4% | 18% | 23.6% |
| O=c1[nH]c2ccccc2nc1CBr | 5% | 95% (active) | 30.9% | 16% | 99% (active) | 71.2% (active) | 8% | 98% (active) | 91.2% (active) | 0% | 95% (active) | 1.85% | 14% | 98% (active) | 90.2% (active) | 16% | 99% (active) | 91.1% (active) |
| CC(C)c1ccc(S(=O)(=O)c2ccc([N+](=O)[O-])cc2[N+](=O)[O-])cc1 | 98% (active) | 91% (active) | 93.8% (active) | 100% (active) | 97% (active) | 96.5% (active) | 100% (active) | 97% (active) | 96.8% (active) | 76% (active) | 94% (active) | 94.5% (active) | 95% (active) | 96% (active) | 96.2% (active) | 99% (active) | 95% (active) | 96.2% (active) |
| COc1ccc(C(C#N)=C2C=CC(=NOC(=O)Nc3ccccc3)C=C2)cc1 | 41% | 82% (active) | 88.4% (active) | 28% | 92% (active) | 93.1% (active) | 68% | 96% (active) | 94.8% (active) | 4% | 91% (active) | -1.4% | 12% | 37% | 69.1% | 33% | 91% (active) | 96.3% (active) |
| CC(C)(C)c1ccc(OC(=O)Nc2ccc(Cl)cc2[N+](=O)[O-])c(Br)c1 | -31% | 32% | 33% | 2% | 9% | 64.2% | 3% | 37% | 68.5% | 3% | 7% | 90.8% (active) | 1% | 14% | 20.1% | 10% | 38% | 77.5% (active) |
